This is an account of results in PubChem BioAssay AID504652 (National Center for Advancing Translational Sciences (NCATS), 2011).

Among all 360,000 compounds or so, about 11,000 (3.1%) were called active. This is one part of a sample in which actives are shown more often than they occur. Values without a mark were called inactive. Cut-off read from the data, not from the text of the source: active = activity change below about -30%; inactive = the rest.
% is set by controls: 0 for no effect and ±100 for the full control effect.

In this assay the target is D(1A) dopamine receptor (Homo sapiens) (UniProt P21728). As to the kind of experiment: Antagonist of Human D 1 Dopamine Receptor: qHTS. The note with it: HEK293 TREx D1 cells, calcium flux, dopamine EC80; at 10 µM; active compounds read low. Summed up: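 Kinetic fluorescence of a calcium dye serves as the read-out. D1-expressing Hek293 Trex cells, induced overnight at 30 C, are exposed to compound for 180 s before an EC80 dopamine addition, then read 180 s further.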
Chain of D(1A) dopamine receptor (Homo sapiens) (P21728 whole entry, looked up): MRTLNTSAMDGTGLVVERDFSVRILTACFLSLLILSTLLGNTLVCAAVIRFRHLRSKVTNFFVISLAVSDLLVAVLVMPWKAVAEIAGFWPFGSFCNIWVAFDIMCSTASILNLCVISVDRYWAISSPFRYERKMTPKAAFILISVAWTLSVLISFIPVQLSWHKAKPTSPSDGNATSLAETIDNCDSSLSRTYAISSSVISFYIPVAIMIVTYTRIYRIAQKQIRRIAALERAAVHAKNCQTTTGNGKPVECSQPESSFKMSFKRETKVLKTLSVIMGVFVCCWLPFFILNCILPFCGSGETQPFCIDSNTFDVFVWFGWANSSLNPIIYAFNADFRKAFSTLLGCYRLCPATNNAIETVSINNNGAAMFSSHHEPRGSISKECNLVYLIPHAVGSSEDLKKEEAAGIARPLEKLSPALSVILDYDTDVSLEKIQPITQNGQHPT
(Quantitative high-throughput screening tests each substance at several concentrations.)
As for `O=C(CCN1C(=O)[C@H]2CC=CC[C@H]2C1=O)NCc1nc(-c2ccccc2)no1`, the activity change, negative = inhibition is -34.2% (active). The same measure for `CCc1ccc(NC(=O)CN2C(=O)C(c3ccccc3)=NC23CCCCCC3)cc1`: -6.53%; for `COc1cccc(NC(=O)CN(C)C(=O)c2ccccc2CCc2ccccc2)c1`: 3.89%.

As for `COc1cccc(CNC(=O)c2ccc3c(Cl)c4c(nc3c2)CCCC4)c1`, the activity change, negative = inhibition was -2.7%. The same measure for `Cc1cccc(NC(=O)Cn2nc(-c3ccc(Cl)cc3)c3ccccc3c2=O)c1`: 6.9%. The value for `CCC(=O)Nc1c(S(=O)(=O)c2ccccc2)c2nc3ccccc3nc2n1Cc1ccccc1` was -7.1%; that for `O=C(O)C1CCCN1S(=O)(=O)c1ccc2c(c1)CCC2` (centres undefined) was -38.4% (active); that for `Cn1c(=O)c2c(nc(SCC(=O)Nc3ccc(F)cc3)n2Cc2ccc(Cl)cc2)n(C)c1=O` was -3.1%. With `COc1ccc(-n2c(SCC(=O)NCc3cccs3)nnc2-c2ccoc2C)cc1`, the activity change, negative = inhibition is -0.757%.

For `O=C(NCCNc1ccccc1[N+](=O)[O-])c1ccccc1F`, the activity change, negative = inhibition is 18.2%. The value for `O=C(OCc1cc(=O)n2nc(C3CC3)sc2n1)c1ccccc1Cl` was -4.47%; that for `CCCCOc1ccc(CNC(=O)c2ccc3c(c2)N(C)C(=O)C2CCCCN32)cc1` (centres undefined) was 20.7%; that for `O=CN1CCN(C(=O)c2ccc3c(c2)OCO3)CC1` was 11.7%. The same measure for `COc1ccc(S(=O)(=O)n2cnc3ccccc32)c(C)c1`: -34% (active). The value for `CN(C)c1ccc(C(=O)NCC(=O)OC(C(=O)Nc2cc(C(F)(F)F)ccc2Cl)c2ccccc2)cc1` (centres undefined) was -15.1%; that for `CSCCC(NC(=O)c1ccccc1)C(=O)N1CCN(Cc2ccc(Cl)cc2)CC1` (centres undefined) was 18.2%.

For the molecule `COc1ccc(C2NC(=O)N(C)C3=C2C(=O)N(c2ccc(C(=O)O)cc2)C3)cc1` (centres undefined), the activity change, negative = inhibition is -10.6%. Turning to `O=C(Nc1ccc2nc(SCC(=O)N3CCCc4ccccc43)sc2c1)c1ccc(Cl)cc1`, the activity change, negative = inhibition is -13.6%. The same measure for `Cc1ccn(CC(=O)N2N=C(C(F)F)CC2(O)C(F)F)n1` (centres undefined): 3.73%; for `Cc1c(NC(=S)NCc2ccc(F)cc2)cccc1[N+](=O)[O-]`: -31.5% (active); for `CC(=O)Nc1ccc(OC(=O)COc2ccc(Br)cc2)cc1`: -21.3%.

In the case of `CCOc1cc(/C=C(\C#N)C(=O)Nc2ccccc2C)ccc1OCc1cc(=O)n2nc(CC)sc2n1`, the activity change, negative = inhibition was 4.8%.

In the case of `O=C(NCCc1ccccc1)c1ccc2c(c1)N(Cc1ccc(F)cc1)C(=O)c1ccccc1S2(=O)=O`, the activity change, negative = inhibition is 6.04%. Regarding `CSc1ncc(Cl)c(C(=O)Nc2ccc(S(=O)(=O)N3CCCC(C)C3)cc2)n1` (centres undefined), the activity change, negative = inhibition is -5.19%. The value for `CCOC(=O)[C@@H]1[C@H]2COc3cc(OC)ccc3[C@@H]2N2C(=O)N(c3cccc(C)c3)C(=O)[C@@]12C` was -0.419%; that for `CCN(CC)CCN(C(=O)c1cc(Cl)sc1Cl)c1nc2cc3c(cc2s1)OCO3` was -2.46%. The same measure for `Cc1ccc(-n2c(C)cc(/C=N/Nc3ccc([N+](=O)[O-])cn3)c2C)c(C)c1`: -44.1% (active); for `CCOc1ccccc1N(CC)C(=O)c1cc2ccc3cccnc3c2[nH]1`: 15.7%; for `COc1ccc(NC2CC(=O)N(C)C2=O)cc1` (centres undefined): -35.8% (active). The same measure for `Cc1ccc(Nc2ccc(C(N)=O)cc2[N+](=O)[O-])cc1`: -47.2% (active); for `COc1cc(OC)cc(C(=O)Nc2c(C(=O)Nc3ccc(F)cc3)oc3ccccc23)c1`: -9.05%; for `Cc1ccc(C)c(S(=O)(=O)c2nnn3c2nc(N2CCOCC2)c2sccc23)c1`: -17.7%.

In the case of `O=C(NCc1cccnc1)C(=O)NCC(c1cccnc1)N1CCN(c2ccccc2)CC1` (centres undefined), the activity change, negative = inhibition is 2.98%. The same measure for `CCC(C)c1ccc2oc(-c3ccc(NC(=O)c4cc5ccccc5o4)cc3)nc2c1` (centres undefined): -6.42%; for `NC(=O)c1ccc(Nc2ccc3c(c2)CCC3)c([N+](=O)[O-])c1`: -48.2% (active); for `O=C1CN(C(=O)Nc2ccccc2C(F)(F)F)C(c2ccccc2)c2c(sc3c2CCCC3)N1` (centres undefined): -10.2%. The same measure for `Cc1ccc(Nc2nc3ccccc3nc2-n2nc(C)cc2C)c(Cl)c1`: 6.62%; for `CCC(C(=O)Nc1ccc(C(C)C)cc1)c1ccccc1` (centres undefined): -50.8% (active).

Turning to `CNc1ccc(-c2nc(-c3ccccc3C)no2)cc1[N+](=O)[O-]`, the activity change, negative = inhibition is -6.85%. The same measure for `COc1cccc(CNC(=O)c2ccc3c(c2)N(Cc2ccc(C(F)(F)F)cc2)C(=O)c2ccccc2S3)c1OC`: -2.43%; for `CCCCSc1ncnc2c1sc1nc(N3CCOCC3)c3c(c12)CCCC3`: 3.48%; for `CC(=O)c1sc(NC(=O)CCN2C(=O)C3CC=CCC3C2=O)nc1-c1ccccc1` (centres undefined): 2.17%. The value for `CN(C)CCCN(C(=O)c1ccc(S(=O)(=O)N2CCCc3ccccc32)cc1)c1nc2ccc(F)cc2s1` was -31.4% (active). As for `CCOC(=O)c1c(C)[nH]c(C)c1S(=O)(=O)NCC(=O)NCc1cccc(C)c1`, the activity change, negative = inhibition is 13.9%.

Turning to `Brc1cc(/C=N/n2cnnc2)oc1Br`, the activity change, negative = inhibition was -2.4%.

For the molecule `CC1=NN(C(=O)CCc2ccccc2O)C(O)(C(F)(F)F)C1` (centres undefined), the activity change, negative = inhibition was 12.3%. The same measure for `CCc1ccc(C2C(C(=O)Nc3ccccc3)=C(C)Nc3c(C(=O)Nc4ccc(C)cc4)cnn32)cc1` (centres undefined): -24.1%; for `CCc1cc2c(cc3c(=O)n(CC(=O)NCCc4ccc(OC)c(OC)c4)ncn32)s1`: -0.482%; for `O=C(Nc1ccccc1)O/N=C1/CCCc2occc21`: 7.6%. The value for `CCCCN(CC)C(=O)c1ccc2c(c1)OCO2` was -2.46%; that for `O=C(NCc1ccco1)c1ccc(NS(=O)(=O)c2cccc([N+](=O)[O-])c2)cc1` was -51.9% (active); that for `CN1CCN(CCC(=O)N/N=C/C=C2\N(C)c3ccccc3C2(C)C)CC1` was -8.35%. The same measure for `CCCSc1ncc(Cl)c(C(=O)Nc2sc3c(c2C(=O)NCCOC)CCCC3)n1`: 3.43%. For `O=C(CCCc1ccccc1)NCc1ccccc1`, the activity change, negative = inhibition was -7.61%. The value for `COC(=O)CCc1sc(Nc2ccc(Br)cc2)nc1-c1ccc(OC)cc1` was -33.1% (active); that for `Cc1ccc(OCCSc2nc3ccc(NC(=O)COc4ccc(C)cc4)cc3s2)cc1` was -5.49%; that for `Cc1cccc(CC(=O)Nc2cccc(-c3cn4cccnc4n3)c2)c1` was -7.29%.

In the case of `CCCCOc1ccc(NC(=O)c2cc3c(n(-c4ccc(Cl)cc4)c2=O)CCCC3=O)cc1`, the activity change, negative = inhibition is 1.15%. On to `Cc1c(C)n(Cc2ccc(Cl)cc2)c2ccc(C(=O)NCCc3ccc(S(N)(=O)=O)cc3)cc12`, for which the activity change, negative = inhibition is -36.4% (active).
